Experimental data from article PMC11995724, “Antibiotic target discovery by integrated phenotypic and activity-based profiling of electrophilic fragments” (Cell chemical biology, 2025).
Among all 3,200 compounds or so, about 75 (2%) showed an effect of 50% or more. For the sample, strong results were picked, then their nearest neighbours and some compounds at random.

test system: T1, S. aureus MSSA476; parameters: species or system S. aureus MSSA476 (TSB) or V. cholerae SAD30 (LB); 384-well bacterial growth screen at 25 uM, OD600 relative to DMSO control; settings: relative growth, OD600, TSB; 25 µM; inhibitor
T1 construct: MSSA476

| Structure (SMILES) | % of control remaining |
| --- | --- |
| CCc1nsc(N2CCN(C(=O)C(C#N)=Cc3ccco3)CC2)n1 [9-K05, 2-[4-(3-ethyl-1,2,4-thiadiazol-5-yl)piperazine-1-carbonyl]-3-(furan-2-yl)prop-2-enenitrile] | 96.779% |
| Cc1ccc(-n2c(C)cc(C(=O)CCl)c2C)cc1F [10-C06, 2-chloro-1-[1-(3-fluoro-4-methylphenyl)-2,5-dimethyl-1H-pyrrol-3-yl]ethan-1-one] | -0.3125% |
| Cc1ccc(C)c(NC(=O)C(C#N)=Cc2ccc3c(c2)OCCO3)c1 [8-L11, 2-cyano-3-(2,3-dihydro-1,4-benzodioxin-6-yl)-N-(2,5-dimethylphenyl)prop-2-enamide] | 108.216% |
| Cc1cc(C(=O)CCl)c(C)n1-c1ccccc1 [10-L20, 2-chloro-1-(2,5-dimethyl-1-phenyl-1H-pyrrol-3-yl)ethan-1-one] | 127.188% |
| N#CC(=Cc1cccc(O)c1)C(=O)NCCc1ccccc1 [8-N03, 2-cyano-3-(3-hydroxyphenyl)-N-(2-phenylethyl)prop-2-enamide] | 116.183% |
| CCOc1ccc(N2C(=O)C=CC2=O)cc1 [10-A14, 1-(4-ethoxyphenyl)-2,5-dihydro-1H-pyrrole-2,5-dione] | 141.563% |
| CC(C)n1ccnc1C(=O)CCl [10-H10, 2-chloro-1-[1-(propan-2-yl)-1H-imidazol-2-yl]ethan-1-one] | 2.1875% |
| CSc1ccc(C=C(C#N)C(=O)Nc2cccc(Cl)c2C)cc1 [8-N11, N-(3-chloro-2-methylphenyl)-2-cyano-3-[4-(methylsulfanyl)phenyl]prop-2-enamide] | 130.788% |
| O=C(CCl)c1c[nH]c2ccc(F)cc12 [10-O11, 2-chloro-1-(5-fluoro-1H-indol-3-yl)ethan-1-one] | 120.625% |
| Cc1ccc(-n2c(C)cc(C(=O)CCl)c2C)cc1C [10-B14, 2-chloro-1-[1-(3,4-dimethylphenyl)-2,5-dimethyl-1H-pyrrol-3-yl]ethan-1-one] | 1.25% |
| COc1cc(C=C(C#N)C(=O)NC2CCCCC2)cc(Cl)c1O [8-H21, 3-(3-chloro-4-hydroxy-5-methoxyphenyl)-2-cyano-N-cyclohexylprop-2-enamide] | 104.564% |
| CC(=O)NCCc1ccc(C(=O)CCl)s1 [10-P03, N-{2-[5-(2-chloroacetyl)thiophen-2-yl]ethyl}acetamide] | 143.125% |
| O=C(CCl)N1CCOc2c1cccc2C(F)(F)F [5-G08, 2-chloro-1-[8-(trifluoromethyl)-3,4-dihydro-2H-1,4-benzoxazin-4-yl]ethan-1-one] | 0.3643% |
| O=C(CCl)N1N=C(c2ccco2)CC1c1cccc(Cl)c1 (centres unmarked) [5-M17, 2-chloro-1-[5-(3-chlorophenyl)-3-(furan-2-yl)-4,5-dihydro-1H-pyrazol-1-yl]ethan-1-one] | 81.9672% |
| O=C(CCl)N1c2ccccc2SCC1c1ccccc1 (centres unmarked) [4-M18, 2-chloro-1-(3-phenyl-3,4-dihydro-2H-1,4-benzothiazin-4-yl)ethan-1-one] | 9.528% |
| CCn1ccc(CN(C)C(=O)CCl)n1 [5-K06, 2-chloro-N-[(1-ethyl-1H-pyrazol-3-yl)methyl]-N-methylacetamide] | 77.5956% |
| N#CC(=Cc1cc(F)ccc1F)C(=O)NC1CCCCC1 [8-G08, 2-cyano-N-cyclohexyl-3-(2,5-difluorophenyl)prop-2-enamide] | 64.3983% |
| C=CC(=O)Nc1ccc(C(=O)NC2CCN(S(C)(=O)=O)CC2)cc1 [2-M21, N-(1-methanesulfonylpiperidin-4-yl)-4-(prop-2-enamido)benzamide] | 120.801% |
| N#CC(=Cc1cnc2ccc(C#N)cn12)C(=O)Nc1ccc(F)cc1 [9-E20, 2-cyano-3-{6-cyanoimidazo[1,2-a]pyridin-3-yl}-N-(4-fluorophenyl)prop-2-enamide] | 103.67% |
| O=C(O)c1csc(C(=O)CCl)c1 [10-E22, 5-(2-chloroacetyl)thiophene-3-carboxylic acid] | 88.4375% |
| CCOc1ccc(C(=O)CCl)cc1 [10-F12, 2-chloro-1-(4-ethoxyphenyl)ethan-1-one] | 0.3125% |
| C=CC(=O)NC(Cc1ccccc1)c1ccccn1 (centres unmarked) [2-K14, N-[2-phenyl-1-(pyridin-2-yl)ethyl]prop-2-enamide] | 109.312% |
| CC1CCN(C(=O)CCl)c2cc(C(F)(F)F)ccc2S1 (centres unmarked) [5-J07, 2-chloro-1-[2-methyl-7-(trifluoromethyl)-2,3,4,5-tetrahydro-1,5-benzothiazepin-5-yl]ethan-1-one] | 106.011% |
| N#Cc1c(NC(=O)CCl)oc(-c2cccs2)c1-c1cccs1 [6-I09, 2-chloro-N-[3-cyano-4,5-bis(thiophen-2-yl)furan-2-yl]acetamide] | 37.9024% |
| O=C(CCl)N1N=C(c2cccs2)CC1c1ccc(F)cc1 (centres unmarked) [4-O20, 2-chloro-1-[5-(4-fluorophenyl)-3-(thiophen-2-yl)-4,5-dihydro-1H-pyrazol-1-yl]ethan-1-one] | 137.589% |
| Cc1nn(-c2ccccc2)c(Cl)c1C=C(C#N)C(=O)NC(C)C [9-J17, 3-(5-chloro-3-methyl-1-phenyl-1H-pyrazol-4-yl)-2-cyano-N-(propan-2-yl)prop-2-enamide] | 77.9026% |
| CN(CC(=O)Nc1ccccc1Cl)C(=O)CCl [4-D05, 2-chloro-N-{[(2-chlorophenyl)carbamoyl]methyl}-N-methylacetamide] | 122.344% |
| Cc1cc(C(=O)CCl)c(C)n1-c1ccc(C(C)(C)C)cc1 [10-N20, 1-[1-(4-tert-butylphenyl)-2,5-dimethyl-1H-pyrrol-3-yl]-2-chloroethan-1-one] | 101.875% |
| Cc1ccc(NC(=O)CN2CCN(C(=O)CCl)CC2)cc1.Cl [4-D16, 2-[4-(2-chloroacetyl)piperazin-1-yl]-N-(4-methylphenyl)acetamide hydrochloride] | 131.872% |
